For 14 compounds, growth results are on record in PubChem BioAssay (NCI).

Among the test systems are T-47D breast; BT-549 breast; MDA-MB-435 melanoma; SW-620 colon; MCF7 breast; HCT-116 colon; KM12 colon; HCC-2998 colon.
What all share (experiment): NCI-60 one-dose screen, 48 h (100 = growth as untreated, 0 = no growth, -100 = all killed)
Details in all cases: 10 µM unless noted

“And” between values parts separate entries of the source, which are not always exact repeats. Identical values can stand only once. About 83,000 compounds went through this panel and 20% of them were active in at least one assay; those are over-represented in the sample as a whole.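 Cell lines were cultured in 96-well plates, exposed to a single compound concentration, and assessed for percent growth 48 hours later.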 The source made the active and inactive calls. Rule for the calls: active = growth percent below 10; inactive = the rest.

For the compound `O=C(O)C#Cc1ccc(Cl)cc1`, the growth in the assay with T-47D breast is 90.7% (inactive); in the assay on BT-549 breast, 99.9% (inactive); in the assay on MDA-MB-435 melanoma, 106% (inactive); in the assay with SW-620 colon, 96.8% (inactive); with MCF7 breast, 98.8% (inactive); in the assay on HCT-116 colon, 102% (inactive). For the same compound, the growth in the assay on KM12 colon was 104% (inactive).
As for `COc1ccc(-n2[nH]c3c(cnc4ccccc43)c2=O)cc1`, the growth with T-47D breast was 88.3% (inactive); in the assay on BT-549 breast it was 90% (inactive) and 95.4% (inactive); in the assay on MDA-MB-435 melanoma it was 94.7% (inactive) and 97.3% (inactive); in the assay with SW-620 colon it was 106% (inactive) and 103% (inactive); in the assay with MCF7 breast it was 98.8% (inactive) and 93.1% (inactive); with HCT-116 colon, 90.5% (inactive) and 95.1% (inactive). Further, the growth with KM12 colon is 99.1% (inactive) and 97.7% (inactive).
`O=C(O)c1cc(=O)[nH]c(=O)[nH]1`: the growth with T-47D breast was 101% (inactive) and 105% (inactive); with BT-549 breast, 97.2% (inactive); with MDA-MB-435 melanoma, 96.7% (inactive) and 113% (inactive); in the assay on SW-620 colon, 111% (inactive) and 103% (inactive); with MCF7 breast it was 98.7% (inactive); in the assay with HCT-116 colon, 107% (inactive). Further, in the assay with KM12 colon, the growth is 106% (inactive) and 99.6% (inactive).
Consider `COc1cc(C2c3cc4c(cc3C(OC(=O)C[n+]3ccccc3)C3COC(=O)C23)OCO4)cc(OC)c1OC` (stereo not drawn), for which the growth is 94.8% (inactive) in the assay on T-47D breast; 19.8% (inactive) in the assay with BT-549 breast; -8.6% (active) with MDA-MB-435 melanoma; 21.3% (inactive) in the assay on SW-620 colon; 9.23% (active) with MCF7 breast; 5.09% (active) with HCT-116 colon. Besides, the growth is 13.3% (inactive) in the assay with HCC-2998 colon and -8.66% (active) in the assay with KM12 colon.
For `CC(=O)Oc1cc(C(C)C)c(OCCN(C)C)cc1C`, the growth in the assay on T-47D breast was 90% (inactive) and 86.2% (inactive); in the assay with BT-549 breast it was 119% (inactive) and 100% (inactive); in the assay on MDA-MB-435 melanoma, 99.2% (inactive) and 99.4% (inactive); with SW-620 colon, 104% (inactive) and 100% (inactive); in the assay on MCF7 breast it was 109% (inactive) and 95.7% (inactive); in the assay with HCT-116 colon, 107% (inactive) and 102% (inactive). Also, the growth in the assay with KM12 colon was 102% (inactive) and 110% (inactive).
For the compound `CC(CN(C)C)CN1c2ccccc2Sc2ccccc21` (stereo not drawn), the growth with T-47D breast is 79.4% (inactive) and 88.3% (inactive); in the assay with BT-549 breast it was 79% (inactive) and 91.8% (inactive) and 80.2% (inactive); with MDA-MB-435 melanoma, 76.3% (inactive) and 85% (inactive) and 75.7% (inactive); with SW-620 colon it was 86.9% (inactive) and 83.8% (inactive) and 88.8% (inactive); with MCF7 breast, 88.2% (inactive) and 94.2% (inactive) and 82.2% (inactive); with HCT-116 colon, 59.3% (inactive) and 63.9% (inactive) and 94.9% (inactive). Also, the growth in the assay with HCC-2998 colon is 78.4% (inactive) and 97.8% (inactive) and 83.4% (inactive); in the assay with KM12 colon it was 95.4% (inactive) and 104% (inactive) and 89.5% (inactive).
For `NCCSSC/C=C\CSSCCN`, the growth was 86.4% (inactive) in the assay with T-47D breast; 100% (inactive) in the assay on BT-549 breast; 105% (inactive) with MDA-MB-435 melanoma; 102% (inactive) in the assay on SW-620 colon; 97.2% (inactive) in the assay with MCF7 breast; 94.3% (inactive) in the assay on HCT-116 colon. In the assay with KM12 colon, the growth was 102% (inactive).
Regarding `CCCCC/C(C)=N\NC(N)=S`, the growth was 33.6% (inactive) in the assay with T-47D breast; 96.7% (inactive) with BT-549 breast; 84.4% (inactive) in the assay on MDA-MB-435 melanoma; 19.6% (inactive) in the assay on MCF7 breast; 11.7% (inactive) in the assay on HCT-116 colon; 97.8% (inactive) in the assay on HCC-2998 colon. Also, the growth in the assay on KM12 colon is 93.5% (inactive).
Consider `COCCCNC1=C(C#N)C(=O)NC(c2cccs2)S1` (stereo not drawn), for which the growth with T-47D breast is 89% (inactive); in the assay with BT-549 breast, 96% (inactive); with MDA-MB-435 melanoma, 95.9% (inactive); with MCF7 breast, 89.6% (inactive); with HCT-116 colon it was 103% (inactive); in the assay on KM12 colon, 108% (inactive).
In the case of `O=C(O)C1CSCN1` (stereo not drawn), the growth in the assay on T-47D breast was 107% (inactive) and 97.9% (inactive); in the assay on BT-549 breast it was 99% (inactive); in the assay on MDA-MB-435 melanoma, 95.5% (inactive) and 104% (inactive); with MCF7 breast it was 95.4% (inactive); in the assay on HCT-116 colon it was 108% (inactive) and 94.4% (inactive); in the assay with HCC-2998 colon it was 133% (inactive) and -20.6% (active). Also, the growth in the assay with KM12 colon is 117% (inactive) and 110% (inactive).
`Clc1ccc(/C=C/c2ccc3ccccc3n2)cc1`: the growth in the assay on T-47D breast was 18.6% (inactive) and 65.6% (inactive) and 52.5% (inactive); with BT-549 breast, 58.7% (inactive) and 107% (inactive) and 94.8% (inactive); in the assay with MDA-MB-435 melanoma, -38.5% (active) and 85.2% (inactive) and 92.6% (inactive); with MCF7 breast it was 15.1% (inactive) and 65.5% (inactive) and 67.1% (inactive); in the assay with HCT-116 colon, 18.5% (inactive) and 77% (inactive) and 63.4% (inactive); in the assay with KM12 colon, 16.3% (inactive) and 97% (inactive) and 94.7% (inactive).
Turning to `C(#CCN1CCOCC1)CCCN1CCOCC1`, the growth is 105% (inactive) and 101% (inactive) with T-47D breast; 99.5% (inactive) and 53.3% (inactive) in the assay with BT-549 breast; 102% (inactive) and 101% (inactive) with MDA-MB-435 melanoma; 91.9% (inactive) and 99.5% (inactive) in the assay on MCF7 breast; 105% (inactive) and 107% (inactive) with HCT-116 colon; 99.6% (inactive) and 98.9% (inactive) in the assay on HCC-2998 colon. Moreover, in the assay with KM12 colon, the growth was 105% (inactive) and 106% (inactive).
Take `C=CCN1C(=O)c2ccccc2C1=O`: the growth with T-47D breast is 118% (inactive); in the assay with BT-549 breast, 96.8% (inactive); in the assay on MDA-MB-435 melanoma it was 106% (inactive); with MCF7 breast it was 98.6% (inactive); in the assay with HCT-116 colon it was 99.2% (inactive); in the assay on HCC-2998 colon, 104% (inactive). Moreover, the growth in the assay on KM12 colon was 110% (inactive).
In the case of `CCOCCC(=O)O`, the growth with T-47D breast is 94.1% (inactive); in the assay on BT-549 breast, 107% (inactive); in the assay with MDA-MB-435 melanoma, 108% (inactive); in the assay with MCF7 breast, 104% (inactive); in the assay on HCT-116 colon, 97.3% (inactive); in the assay with HCC-2998 colon it was 123% (inactive). In addition, the growth in the assay with KM12 colon is 117% (inactive).
